# Changes are numbered by the printed parent chain.
# Tests used:
# Assay in all cases: protein-binding microarray (PBM); PBM: ~300 nM protein, 6 mM HEPES pH 7.8, 80 mM KCl, 0.5 mM EDTA, 0.5 mM EGTA, 6% glycerol, 35 ng/ul poly-dIdC, 1% milk, 1 h, room temperature; Ap Aiptasia and Nv Nematostella (sea anemones) / Co Capsaspora / Aq Amphimedon (sponge) / Dm Drosophila / Hu human; RHD is the Rel homology domain; high values mean tight binding
# Conditions in all cases: dsDNA, one strand shown
# GST-Ap-NF-kB RHD = biological target: T1, GST-Ap-NF-kB RHD (Exaiptasia pallida (Aiptasia), UniProt A0A913YAJ5 2-422)
# T1 sequence: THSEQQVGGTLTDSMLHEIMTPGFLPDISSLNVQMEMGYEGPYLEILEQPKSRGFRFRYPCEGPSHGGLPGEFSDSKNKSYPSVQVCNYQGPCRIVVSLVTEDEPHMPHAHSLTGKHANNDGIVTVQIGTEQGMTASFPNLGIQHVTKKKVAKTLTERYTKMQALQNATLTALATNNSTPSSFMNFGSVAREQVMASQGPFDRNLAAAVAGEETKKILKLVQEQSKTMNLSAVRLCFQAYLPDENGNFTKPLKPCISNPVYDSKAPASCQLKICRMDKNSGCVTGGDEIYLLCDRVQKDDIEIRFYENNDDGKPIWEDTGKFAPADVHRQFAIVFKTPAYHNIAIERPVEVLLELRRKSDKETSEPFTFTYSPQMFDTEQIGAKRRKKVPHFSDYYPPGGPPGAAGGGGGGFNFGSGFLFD
# [1] = biological target: T2, GST-Nv-NF-kB (Cys allele) (Nematostella vectensis, UniProt E5G601 2-411)
# T2 sequence: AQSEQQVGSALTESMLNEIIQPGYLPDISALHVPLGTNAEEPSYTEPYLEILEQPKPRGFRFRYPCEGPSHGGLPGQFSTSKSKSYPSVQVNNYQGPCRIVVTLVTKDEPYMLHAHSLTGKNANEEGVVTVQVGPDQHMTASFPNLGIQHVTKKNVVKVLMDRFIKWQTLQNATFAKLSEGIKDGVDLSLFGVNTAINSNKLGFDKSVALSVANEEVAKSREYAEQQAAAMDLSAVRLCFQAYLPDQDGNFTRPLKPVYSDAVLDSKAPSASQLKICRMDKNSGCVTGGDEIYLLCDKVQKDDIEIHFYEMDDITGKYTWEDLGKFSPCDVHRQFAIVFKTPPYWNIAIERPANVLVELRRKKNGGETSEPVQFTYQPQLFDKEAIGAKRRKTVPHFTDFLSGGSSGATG
# GST-Co-NF-kB = biological target: T3, GST-Co-NF-kB (Capsaspora owczarzaki, UniProt F1ARL5 200-546)
# T3 sequence: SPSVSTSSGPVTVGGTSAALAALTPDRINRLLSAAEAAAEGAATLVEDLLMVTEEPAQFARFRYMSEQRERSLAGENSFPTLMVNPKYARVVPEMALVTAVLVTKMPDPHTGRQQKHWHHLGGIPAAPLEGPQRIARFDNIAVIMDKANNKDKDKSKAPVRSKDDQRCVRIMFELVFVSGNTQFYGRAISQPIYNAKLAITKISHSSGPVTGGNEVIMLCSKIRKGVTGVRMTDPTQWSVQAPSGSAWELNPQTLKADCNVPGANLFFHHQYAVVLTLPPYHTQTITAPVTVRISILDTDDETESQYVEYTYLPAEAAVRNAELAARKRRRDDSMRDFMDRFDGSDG
# GST-Aq-NF-kB = biological target: T4, GST-Aq-NF-kB (Amphimedon queenslandica, UniProt A9Y5G7 2-389)
# T4 sequence: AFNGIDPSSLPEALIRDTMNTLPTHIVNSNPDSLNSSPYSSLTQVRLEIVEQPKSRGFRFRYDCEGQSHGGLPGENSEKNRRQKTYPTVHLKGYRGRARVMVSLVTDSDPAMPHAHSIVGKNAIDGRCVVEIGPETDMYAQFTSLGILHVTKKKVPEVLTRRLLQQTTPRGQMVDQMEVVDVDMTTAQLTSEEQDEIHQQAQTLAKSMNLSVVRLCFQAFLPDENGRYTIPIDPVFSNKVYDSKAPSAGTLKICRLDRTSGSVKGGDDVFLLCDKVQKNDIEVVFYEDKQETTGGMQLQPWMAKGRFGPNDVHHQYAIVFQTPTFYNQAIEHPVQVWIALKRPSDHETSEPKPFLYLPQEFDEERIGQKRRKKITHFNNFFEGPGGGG
# [2] = biological target: T5, GST-Nv-NF-kB (Ser allele) (Nematostella vectensis, UniProt A7UNT2 2-411)
# T5 sequence: T2 sequence with Q21R, C66S, S207N, E215Q, V217A, E225K, A268E, D399E
# GST-Dm-Relish = biological target: T6, GST-Dm-Relish (Drosophila melanogaster, UniProt Q94527 99-473)
# T6 sequence: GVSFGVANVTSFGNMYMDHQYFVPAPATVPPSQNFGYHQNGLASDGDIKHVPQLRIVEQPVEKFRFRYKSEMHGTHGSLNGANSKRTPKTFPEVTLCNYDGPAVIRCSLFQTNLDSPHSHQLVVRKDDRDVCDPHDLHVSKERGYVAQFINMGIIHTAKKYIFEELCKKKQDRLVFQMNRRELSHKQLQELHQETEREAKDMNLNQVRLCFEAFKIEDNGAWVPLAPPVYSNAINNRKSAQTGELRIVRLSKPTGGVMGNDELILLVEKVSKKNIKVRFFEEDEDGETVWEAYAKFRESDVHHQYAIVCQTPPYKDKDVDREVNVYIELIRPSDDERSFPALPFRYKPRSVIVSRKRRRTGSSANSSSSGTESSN
Sequence,binding signal (GST-Ap-NF-kB RHD),binding signal [1],binding signal (GST-Co-NF-kB),binding signal (GST-Aq-NF-kB),binding signal [2],binding signal (GST-Dm-Relish)
CCGATTAACATCAAGCCCCCCCCTGATGTTAATCGGGTCTTGATTCGCTTGACGCTGCTG,5.25 z-score,4.21 z-score,4.89 z-score,4.71 z-score,,
CCGATTAACATCAGCCCCCCGTCTGATGTTAATCGGGTCTTGATTCGCTTGACGCTGCTG,3.16 z-score,2.22 z-score,3 z-score,3.37 z-score,1.71 z-score,3.83 z-score
CCGATTAACATCAACCTTTCCCCTGATGTTAATCGGGTCTTGATTCGCTTGACGCTGCTG,5.33 z-score,6.21 z-score,6.19 z-score,4.44 z-score,7.66 z-score,1.62 z-score
CCGATTAACATCAAAAAACTACCTGATGTTAATCGGGTCTTGATTCGCTTGACGCTGCTG,2.29 z-score,3 z-score,,3.57 z-score,7.62 z-score,6.2 z-score
CCGATTAACATCAACCTCCCCCCTGATGTTAATCGGGTCTTGATTCGCTTGACGCTGCTG,5.79 z-score,3.9 z-score,6.38 z-score,4.25 z-score,3.61 z-score,4.38 z-score
CCGATTAACATCACCGCTTCCCTTGATGTTAATCGGGTCTTGATTCGCTTGACGCTGCTG,1.62 z-score,1.86 z-score,1.46 z-score,2 z-score,,
CCGATTAACATCAAGCGTTTCCCTGATGTTAATCGGGTCTTGATTCGCTTGACGCTGCTG,2.29 z-score,3.6 z-score,2.62 z-score,2.82 z-score,,
CCGATTAACATCACGTATTCCCCTGATGTTAATCGGGTCTTGATTCGCTTGACGCTGCTG,7.14 z-score,7.75 z-score,6.56 z-score,5.55 z-score,7.86 z-score,4.86 z-score
CCGATTAACATCATGGGAAGGTTTGATGTTAATCGGGTCTTGATTCGCTTGACGCTGCTG,1.34 z-score,1.55 z-score,2.28 z-score,1.66 z-score,,
CCGATTAACATCAAAATTCCCTCTGATGTTAATCGGGTCTTGATTCGCTTGACGCTGCTG,5.17 z-score,7.29 z-score,3.2 z-score,6.5 z-score,7.2 z-score,5.36 z-score
CCGATTAACATCAGAGTTTCCCATGATGTTAATCGGGTCTTGATTCGCTTGACGCTGCTG,3.08 z-score,3.42 z-score,3.76 z-score,3.07 z-score,,
CCGATTAACATCAATTTTTTCCCTGATGTTAATCGGGTCTTGATTCGCTTGACGCTGCTG,3.79 z-score,5.88 z-score,6.48 z-score,4.16 z-score,7.47 z-score,2.71 z-score
CCGATTAACATCATCTGGGAAAATGATGTTAATCGGGTCTTGATTCGCTTGACGCTGCTG,1.33 z-score,2.91 z-score,3.73 z-score,1.45 z-score,,
CCGATTAACATCATGGGGACGACTGATGTTAATCGGGTCTTGATTCGCTTGACGCTGCTG,3.56 z-score,3.19 z-score,2.39 z-score,2.64 z-score,,
CCGATTAACATCAGGGAATTAGATGATGTTAATCGGGTCTTGATTCGCTTGACGCTGCTG,1.83 z-score,3.48 z-score,2.41 z-score,3.43 z-score,,
CCGATTAACATCAGGGAAAGGTATGATGTTAATCGGGTCTTGATTCGCTTGACGCTGCTG,2.16 z-score,3.44 z-score,2.67 z-score,3.59 z-score,,

Sequence,binding signal (GST-Ap-NF-kB RHD),binding signal [1],binding signal (GST-Co-NF-kB),binding signal (GST-Aq-NF-kB),binding signal [2],binding signal (GST-Dm-Relish)
CCGATTAACATCAATTCCCGTACTGATGTTAATCGGGTCTTGATTCGCTTGACGCTGCTG,1.81 z-score,2.92 z-score,2.55 z-score,2.81 z-score,,
CCGATTAACATCAGAATCTCCCATGATGTTAATCGGGTCTTGATTCGCTTGACGCTGCTG,1.74 z-score,2.74 z-score,1.64 z-score,2.73 z-score,,
CCGATTAACATCAGGGAAAAGGATGATGTTAATCGGGTCTTGATTCGCTTGACGCTGCTG,1.79 z-score,3.4 z-score,2.73 z-score,2.41 z-score,,
CCGATTAACATCAAAGCATTCCCTGATGTTAATCGGGTCTTGATTCGCTTGACGCTGCTG,2.32 z-score,3.04 z-score,2.52 z-score,3.35 z-score,,
CCGATTAACATCATGATGGGAAATGATGTTAATCGGGTCTTGATTCGCTTGACGCTGCTG,1.17 z-score,2.84 z-score,1.71 z-score,1.64 z-score,,
CCGATTAACATCACCCACTTCCCTGATGTTAATCGGGTCTTGATTCGCTTGACGCTGCTG,1.06 z-score,1.67 z-score,1.4 z-score,1.65 z-score,,
CCGATTAACATCACTCCCTAAAATGATGTTAATCGGGTCTTGATTCGCTTGACGCTGCTG,1.35 z-score,2.35 z-score,1.22 z-score,3.48 z-score,,
CCGATTAACATCAGGAGTCTCCCTGATGTTAATCGGGTCTTGATTCGCTTGACGCTGCTG,1.69 z-score,2.44 z-score,2.17 z-score,5.28 z-score,,
CCGATTAACATCATGTTGGGAAATGATGTTAATCGGGTCTTGATTCGCTTGACGCTGCTG,1.02 z-score,2.29 z-score,2.51 z-score,1.2 z-score,,
CCGATTAACATCACGGTGGGAAATGATGTTAATCGGGTCTTGATTCGCTTGACGCTGCTG,2.05 z-score,2.39 z-score,2.77 z-score,1.94 z-score,,
CCGATTAACATCAGCTCCCCCCCTGATGTTAATCGGGTCTTGATTCGCTTGACGCTGCTG,5.26 z-score,3.87 z-score,5.77 z-score,3.99 z-score,,
CCGATTAACATCAGGGGTAGGTTTGATGTTAATCGGGTCTTGATTCGCTTGACGCTGCTG,2.16 z-score,1.65 z-score,3.22 z-score,2.1 z-score,,
CCGATTAACATCAAACAGGGAAATGATGTTAATCGGGTCTTGATTCGCTTGACGCTGCTG,2.71 z-score,4.69 z-score,2.47 z-score,3.23 z-score,,
CCGATTAACATCACATGGGAAACTGATGTTAATCGGGTCTTGATTCGCTTGACGCTGCTG,1.24 z-score,2.14 z-score,2.48 z-score,1.58 z-score,,
CCGATTAACATCACTTTCCCAAATGATGTTAATCGGGTCTTGATTCGCTTGACGCTGCTG,1.27 z-score,2.64 z-score,2.28 z-score,1.54 z-score,,
